The panel holds about 83,000 compounds, 20% with a hit somewhere; the sample as a whole holds those more often.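 Treatment: one concentration, 48 hours, 96-well format. Scoring: percent growth, with anything below 10 considered active.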 A number with no mark means an inactive call. The source made the active and inactive calls.

This assay relates to U251 CNS. Briefly: NCI-60 one-dose screen, 48 h (100 = growth as untreated, 0 = no growth, -100 = all killed). Conditions: 10 µM unless noted. As for the experimental part: Growth inhibition of the U251 human tumor cell line is measured as a screen for anti-cancer activity. Cells are grown in 96 well plates and exposed to the test compound for 48 hours. Compounds are tested at a single concentration, which is 10^-5 M for most compounds. The reported endpoint is percent growth (GI% or GIPRCNT), where numbers from 0 - 100% represent growth inhibition, and numbers from -100% - 0 represent cell death. For example, a value of 40 represents 60% growth inhibition. A value of 0 means no net growth occurred over the course of the experiment. A value of -40 indicates 40% of cells at the beginning of the experiment died by the end of the experiment. A value of -100 means all cells are dead at the end of the experiment.
NCI-60 Human Tumor Cell Lines Screen was performed using the standard one-dose NCI protocol, which is described in more detail at https://dtp.cancer.gov/discovery_development/nci-60/default.htm.
Compounds with GIPRCNT values below 10 were considered active. Activity score was based on GIPRCNT using the following formula: […]
Score is 0 for GIPRCNT values of 100 or above, 50 for GIPRCNT values of 0, and 100 for GIPRCNT values of -100.
Regarding `O=C(Nc1cccc(-n2cc(-c3ccncc3)c(-c3ccc(Cl)c(O)c3)n2)c1)c1ccccc1`, the growth is 75.4%. With `CNc1ccc(Br)c2c1C(=O)c1ccccc1C2=O`, the growth is 103%.

Consider `CN(C[C@H]1Cc2c(cccc2N2CCN(Cc3ccccn3)CC2)CN1)[C@H]1CCCc2cccnc21`, for which the growth was 32.5%.

For the compound `C=C[C@@H]1C[C@@H]2Cc3ccccc3N1O2`, the growth is 101%. Turning to `N=C(N)c1ccc(-c2ccc(-c3ccc4ccccc4c3)s2)cc1`, the growth is 27%. As for `COc1ccc(C(=O)N2NC(=O)/C(=C/c3ccccc3F)N=C2c2ccccc2)cc1`, the growth is 96.7%. The figure for `Cc1ccc(-c2cc3nc(C(Cl)Cl)nc(-c4cccnc4)n3n2)cc1` is -15.3% (active); for `CCCCCCN1CSC(=S)N(CCCCCC)C1` it is 103%; for `Cn1c(=O)c2[nH]c(C3CC=CCC3)nc2n(C)c1=O` (stereo not given) it is 105%.

On to `C[n+]1c(/C=C/c2c(O)ccc3ccccc23)ccc2ccccc21`, for which the growth is 17.3%. As for `CC(=O)Oc1cccc(S(=O)(=O)n2cc(C(=O)C(=O)Nc3ccncc3)c3ccccc32)c1`, the figure is 93.1%; as for `N#Cc1ccc(N2Cc3ccccc3OC3=C2C(=O)c2c(O)ccc(O)c2C3=O)cc1`, 10.2%; as for `COP(=O)(OC)/C(=N\NS(=O)(=O)c1ccc(C)cc1)c1ccccc1`, 105%. As for `CC12CCC3C4(C)COC(c5ccccc5Cl)OC4CCC3(C)C1CC(C1=CCOC1=O)O2` (stereo not given), the figure is 74.1%; as for `Cc1ccc(N2CCN(C(C)C(N)=O)CC2)cc1` (stereo not given), 107%. The figure for `COc1ccc(Nc2ncccc2C(=O)NCc2cn(Cc3cccc(Oc4ccccc4)c3)nn2)cc1` is 46.2%; for `O=C(NNC(=O)N1c2ccccc2C=Cc2ccccc21)c1ccc2ccccc2c1` it is 92.6%. On to `Clc1ccc(-c2nc3ccccc3s2)cc1Cl`, for which the growth is 86.9%.

For `O=C1c2c(c3c4ccccc4n(CCCCCCBr)c3c3[nH]c4ccccc4c23)C(=O)N1O`, the growth was 10.9%. As for `CCOC(=O)c1cn2c3c(cc(C)cc3c1=O)C(=O)/C(=C/c1ccccc1)C2`, the figure is 83.3%. The figure for `C=C[C@@H]1C[C@H](O)Cc2cc(F)ccc2N1` is 93.3%; for `CC(=O)c1cc2c(N)c(C(=O)Nc3cccc4c3OCCO4)sc2nc1C` it is 99.4%.

`O=C(Nc1cccc(-n2cc(-c3ccncc3)c(-c3ccc(Cl)c(O)c3)n2)c1)Nc1cc(C(F)(F)F)cc(C(F)(F)F)c1`: the growth is -83.8% (active). As for `NC1N=C(SCC(=O)N2CCN(c3cc4c(cc3F)c(=O)c(C(=O)O)cn4C3CC3)CC2)NC(=O)/C1=C/c1ccc(Cl)cc1` (stereo not given), the figure is 99.8%.

Take `N=C(N)c1ccc(-c2cc(Cl)cc(Cl)c2)cn1`: the growth was 97.3%.

Take `CCn1c2ccccc2c2cc(NC(=O)Nc3ccc([N+](=O)[O-])cc3C)ccc21`: the growth is 31.5%. The figure for `CC1=C(C#N)C(=O)NC(C)C1` (stereo not given) is 105%; for `COc1ccc(NC(=O)c2cc(OC)c(OC)c(OC)c2)cc1O` it is 40.4%; for `COc1ccc(/C(C#N)=C/c2cc(OC)c(OC)c(OC)c2)cc1` it is 34.4%.

Regarding `CC(C)(C)OC(=O)NC(CSCc1ccccc1)C(=O)ON1C(=O)CCC1=O` (stereo not given), the growth was 105%.

As to `O=C1c2c(Cl)c(Cl)c(Cl)c(Cl)c2C(=O)C2(Cl)CC=CCC12Cl` (stereo not given), the growth was -30.2% (active). As for `Cc1cc(N/N=C/c2nc(-c3ccccc3)oc2C)c2cc(Cl)ccc2n1`, the figure is -76.9% (active); as for `Fc1ccc(-c2nc(-c3nc4ncccc4[nH]3)cc3c2[nH]c2ccccc23)cc1F`, 81.9%. As for `COc1cc(/C=C/C(=O)N2CCN(C(=O)/C=C/c3cc(OC)c(OC)c(OC)c3)CC2)cc(OC)c1OC`, the figure is 103%.

As to `COc1cc(/C=C/c2cc(/C=C/c3ccc(O)c(OC)c3)n(C(N)=O)n2)ccc1O`, the growth is -10.9% (active). The figure for `C=C1CCC2C(C)(CO)C(O)CCC2(C)C1C/C=C1/C(=O)OCC1Oc1ccccc1C` (stereo not given) is 88.4%; for `O=c1[nH]c(-c2ccccc2)nc(CN2CCCCC2)c1O` it is 103%; for `COc1ccc(/C=C2\Oc3cc(OCCCN4CCCC4)ccc3C2=O)cc1` it is 82.7%.

For `N/C(=N\C(N)=N\c1nc2ccccc2s1)c1ccncc1`, the growth is 71%. On to `CC1(C)C(=O)/C(=C\c2ccc(C(F)(F)F)cc2)C[C@]2(C)[C@H]3CC[C@@H]4[C@H]5[C@H](C(=O)/C=C/c6ccc(C(F)(F)F)cc6)CC[C@]5(CO)CC[C@@]4(C)[C@]3(C)CC[C@@H]12`, for which the growth is 92.8%.
